Data on twelve compounds can be found in PubChem BioAssay.

Assay [1] concerns Wnt5a (protein binding on small-molecule microarray). As to the kind of experiment: small molecules binding Wnt5a protein – biophysical, small-molecule microarray, 635/667 nm fluorescence, primary screen (AID 1142).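 Further: fluorescence read at 667 nm with signal to noise per printed feature.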 The note with it: 635 nm fluorescence, higher = more signal.
Assay [2] is described as follows: ATP-based viability of Huh7 replicon cells – cell-based, CellTiter-Glo luminescence, basal, 48 h, cytotoxicity control for HCV replication inhibitor project, primary screen (AID 1143).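 Further: Huh7 hepatoma cells carrying a hepatitis C replication reporter with no stimulus; test concentration not given here.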 The note with it: higher = more signal, called active from +8 up or from −8 down.
Assay [3] can be described thus: Pseudomonas biofilm growth suppression – PAO1 strain, BacTiter-Glo luminescence, LB-PBS, primary screen (AID 1144). The following applies: P. aeruginosa PAO1 biofilm, 12 h, higher = more signal.
Assay [4] can be described thus: basal CRE-LacZ reporter activity in PC12 – cell-based, unstimulated, primary screen (AID 1145). The following applies: no forskolin, luminescence, 4.5 h, higher = more signal, called active from +8 up or from −8 down.
Assay [5] is described as follows: forskolin-driven CRE-LacZ activity in PC12 – cell-based, CRE-LacZ reporter, forskolin-stimulated, primary screen (AID 1146).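 Further: PC12 cells with 6xCRE LacZ reporter stimulated by forskolin 10 µM; beta-galactosidase reporter signal reflecting CREB driven transcription.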 The following applies: luminescence, 4.5 h, higher = more signal, called active from +8 up or from −8 down.
In assay [6] the target is Streptavidin (Streptomyces avidinii) (UniProt P22629). The assay can be described thus: compounds binding control protein streptavidin – biophysical, small-molecule microarray, 635/667 nm fluorescence, artefact control for SMM compound annotation, primary screen (AID 1147).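 Further: signal reflects streptavidin binding to arrayed compounds as a control protein.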 The note with it: higher = more signal.
Assay [7] is described as follows: probe aInhba binding on compound microarray – biochemical, small-molecule microarray, 635/667 nm fluorescence, primary screen (AID 1148).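 Further: score merges 667nm spot fluorescence with signal-to-noise for antibody binding to printed compounds.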 The following applies: higher = more signal.
Assay [8] deals with Torsin-1A (Homo sapiens) (UniProt O14656). The assay can be described thus: TOR1A wild-type binding on microarray – cell lysate, small-molecule microarray, lysate, 635/667 nm, primary screen (AID 1149). The following applies: COS7 hTOR1A-WT lysate, 635 nm fluorescence, higher = more signal.
Assay [9] shares this target. As to the kind of experiment: torsin A mutant lysate binding on microarrays – cell lysate, small-molecule microarray, COS7 lysate, 635/667 nm fluorescence, primary screen (AID 1150).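 Further: score pools 667 nm emission and signal to noise measuring lysate protein binding.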 The following applies: COS7 hTOR1A mutant lysate, 635 nm fluorescence, higher = more signal.
Assay [10] has as its system Sonic hedgehog protein (Shh). As to the kind of experiment: Sonic hedgehog microarray binding compounds – biochemical, small-molecule microarray, 635/667 nm fluorescence, primary screen (AID 1151).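 Further: Shh protein binding to compounds spotted on small-molecule microarray slides; score combines spot fluorescence intensity with signal-to-noise across triplicate slides.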 The note with it: 635 nm fluorescence, higher = more signal.

Structures are written as SMILES. The source made the active and inactive calls. Unless noted, how the calls were made is not given here.

Sequence of Streptavidin (Streptomyces avidinii) (P22629 whole entry, looked up): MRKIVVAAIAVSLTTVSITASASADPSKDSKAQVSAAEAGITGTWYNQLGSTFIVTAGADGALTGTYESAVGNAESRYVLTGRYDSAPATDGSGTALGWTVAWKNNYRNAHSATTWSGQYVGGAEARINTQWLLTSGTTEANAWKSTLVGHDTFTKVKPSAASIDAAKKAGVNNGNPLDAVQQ
Sequence of Torsin-1A (Homo sapiens) (O14656 whole entry, looked up): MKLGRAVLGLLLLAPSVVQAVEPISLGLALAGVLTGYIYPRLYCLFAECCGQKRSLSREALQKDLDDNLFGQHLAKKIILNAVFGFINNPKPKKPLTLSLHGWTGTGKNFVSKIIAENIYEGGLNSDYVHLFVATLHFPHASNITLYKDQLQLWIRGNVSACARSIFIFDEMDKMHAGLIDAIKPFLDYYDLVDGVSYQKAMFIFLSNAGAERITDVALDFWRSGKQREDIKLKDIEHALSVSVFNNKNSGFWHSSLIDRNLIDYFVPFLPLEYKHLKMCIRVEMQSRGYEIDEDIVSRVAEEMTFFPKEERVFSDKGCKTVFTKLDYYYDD

`NC(=O)NCC#Cc1ccc2c(c1)[C@]1(C(=O)N2)[C@H](C(=O)N2CCCCCCC2)[C@H]2C(=O)O[C@H](c3ccccc3)[C@H](c3ccccc3)N2[C@@H]1c1ccc(OCCO)cc1`: the composite z-score in assay [1] worked out at 0.683; in assay [6] it was 2.11; in assay [7] it was 0.563; in assay [8], 0.92; in assay [9], 0.304; in assay [10], 0.679. The z-score in assay [2] is -0.416 (inactive); in assay [3], -0.0789 (inactive); in assay [4], 0.619 (inactive); in assay [5], 0.0646 (inactive).
As to `COc1ccc(CCNC(=O)[C@@]2(Sc3ccc(C)cc3)CC(=O)N(Cc3ccccc3Cl)[C@@H]2c2ccc(CO)cc2I)cc1`, the composite z-score in [1] was -0.234; in [6] it was -0.539; in assay [7] it was 0.12; in assay [8], -0.794; in assay [9], -0.491; in assay [10], 0.153. Further, the z-score in [2] was -2.2 (inactive); in assay [3], 0.0319 (inactive); in assay [4], 0.569 (inactive); in [5], 1.12 (inactive).
On to `O=C1O[C@H](c2ccccc2)[C@H](c2ccccc2)N2[C@H]1[C@@H](C(=O)NC[C@H](O)c1ccccc1)[C@]1(C(=O)Nc3ccc(C#CCCO)cc31)[C@H]2c1ccc(O)cc1`, for which the composite z-score in assay [1] was -0.11; in assay [6] it was -1.11; in assay [7], 0.295; in assay [8], -0.596; in [9], -1.36; in [10], -0.606. In addition, the z-score in [2] was -4.32 (inactive); in [3], -1.16 (inactive); in [4] it was -0.329 (inactive); in assay [5], 0.0393 (inactive).
For `C[C@H]1NC(=O)[C@H](Cc2ccccc2)NC(=O)[C@@]23C(=O)N[C@@H](Cc4ccccc4)C2[C@H](C)[C@@]2(C)O[C@H]2C3/C=C/C/C=C\CNC1=O` (stereo not given in full), the composite z-score in assay [1] is -0.182; in assay [6], -0.496; in assay [7] it was -0.179; in assay [8], -0.477; in assay [9], -0.402; in assay [10] it was 0.249. The z-score was -0.679 (inactive) in assay [2], 0.615 (inactive) in [3], 2.67 (inactive) in assay [4] and -0.522 (inactive) in assay [5].
Take `COCCOC(=O)N1C(=O)[C@@]2(c3cc(C#CCC(C(=O)OC)C(=O)OC)ccc31)[C@H](C(=O)N1CCN(c3ncccn3)CC1)[C@H]1C(=O)O[C@H](c3ccccc3)[C@H](c3ccccc3)N1[C@@H]2c1ccc(OCCO)cc1`: the composite z-score in assay [1] was 0.148; in [6], 0.392; in [7] it was -0.0221; in assay [8] it was 0.2; in [9], 0.542; in assay [10], 1.3. Also, the z-score in assay [2] was -3.18 (inactive); in [3], -1.66 (inactive); in [4], -1.83 (inactive); in assay [5], -1.08 (inactive).
Regarding `C=CCC(OC(C)=O)[C@@H]1[C@@H](N(Cc2cc3ccccc3o2)C(=O)c2ccc(C)cc2)c2cc(OCCCO)ccc2N1C(=O)c1ccc2ccccc2c1` (stereo not given in full), the composite z-score in assay [1] was 0.132; in assay [6], 0.0282; in assay [7] it was -0.0963; in assay [8], -0.353; in assay [9], -0.0172; in [10] it was 0.218. In addition, the z-score in [2] is 0.0491 (inactive); in [3], -0.571 (inactive); in assay [4] it was 3.93 (inactive); in assay [5], 0.697 (inactive).
For the compound `CC(=CC1CCCCC1)[C@@H](NC(=O)c1ccc(C(F)(F)F)cc1)c1ccc(-c2ccccc2)cc1`, the composite z-score in assay [1] is -0.239; in assay [6] it was 1.03; in assay [7] it was 0.105; in assay [8], -0.514; in assay [9], -0.336; in [10] it was -0.129. Further, the z-score in assay [2] was -0.992 (inactive); in assay [3], -0.019 (inactive); in assay [4], 0.587 (inactive); in assay [5], 0.618 (inactive).
For `CC(C)(C)OC(=O)CC[C@]1(C(=O)N2CCCCC2)N=C(c2ccc(OCCCO)cc2)O[C@H]1c1ccccc1N=[N+]=[N-]`, the composite z-score in [1] is 0.556; in assay [6], 1.87; in [7], 0.813; in [8] it was 0.569; in assay [9] it was 2.11; in assay [10], 0.837. Also, the z-score in assay [2] was -2.48 (inactive); in [3], 0.043 (inactive); in assay [4] it was 1.43 (inactive); in [5], -1.57 (inactive).
Turning to `COc1ccc(C(=O)Nc2cccc(CN3C(=O)[C@]4(O[C@H](CC(=O)N5CCC[C@H]5CO)[C@@H]([Si](C)(C)c5ccc(OC)cc5)[C@@H]4C)c4ccccc43)c2)cc1`, the composite z-score in assay [1] is 0.278; in assay [6], -0.349; in assay [7] it was -0.15; in assay [8] it was 0.421; in [9] it was 0.812; in assay [10], 1.79. Further, the z-score in assay [2] was -5.56 (inactive); in assay [3], 1.16 (inactive); in assay [4], 0.105 (inactive); in [5], -0.748 (inactive).
In the case of `O=C1N(CCS(=O)(=O)c2ccccc2)Cc2ccccc2C[C@]12N=C(c1ccc(OCCCO)cc1)O[C@@H]2c1ccccc1`, the composite z-score in [1] came out at 0.775; in [6], 0.196; in assay [7] it was 0.537; in assay [8], 0.916; in [9], 1.02; in [10] it was 1.51. The z-score in assay [2] is -3.53 (inactive); in assay [3], 0.81 (inactive); in assay [4], 0.0686 (inactive); in [5], -1.48 (inactive).
As to `[N-]=[N+]=NCc1ccccc1C[C@@]1(C(=O)N2CCOCC2)N=C(c2ccc(OCCCO)cc2)O[C@@H]1c1ccccc1CN=[N+]=[N-]`, the composite z-score worked out at 1.44 in assay [1]; 1.56 in assay [6]; 0.985 in assay [7]; 0.375 in [8]; 0.193 in assay [9]; 0.704 in assay [10]. Further, the z-score in [2] was -3.44 (inactive); in assay [3], -1.02 (inactive); in assay [4] it was 1.7 (inactive); in assay [5], -0.0755 (inactive).
Regarding `COc1ccc([Si](C)(C)[C@H]2[C@H](CCn3cc([C@H](O)c4ccccc4)nn3)O[C@@]3(C(=O)N(Cc4cccc(N5CCC5=O)c4)c4ccccc43)[C@@H]2C)cc1`, the composite z-score in assay [1] is 0.42; in [6] it was 0.552; in assay [7], -0.045; in assay [8], 0.358; in [9], 0.0772; in [10] it was 1.9. Moreover, the z-score is -1.67 (inactive) in [2], 0.115 (inactive) in assay [3], 2.55 (inactive) in [4] and -0.157 (inactive) in [5].
